Source: PubChem BioAssay (Tox21)
Records with an inconclusive call do not appear. The source made the active and inactive calls. Unless noted, calls follow the shape of the full dose curve.

How the values were obtained:
[1] = Nuclear factor erythroid 2-related factor 2/antioxidant responsive element (Nrf2/ARE) small molecule agonists: qHTS cell viability counter screen in human keratinocytes (AID 1919968; active = well fitted curve in the direction sought with a large enough effect in the repeat runs; an effect the other way counts as inactive or inconclusive; also: nearly all actives have a fitted effect of over 55% in size; also: potency is read from the fitted curve at half-maximal effect)
How it was run: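 In human HaCaT keratinocytes stably expressing an ARE-driven luciferase, compound exposure lasted 23 h at 37 C under 5% CO2. Viable cells are quantified with a protease-based fluorogenic reagent (CellTiter-Fluor) read 1 h after addition.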

[2] = biological target: KiSS-1 receptor (Homo sapiens) (UniProt Q969F8); assay: Human kisspeptin (KISS1R) small molecule agonists, calcium flux assay in KISS1R-HEK293 cells (AID 1920064; active = well fitted curve in the direction sought with a large enough effect in the repeat runs; an effect the other way counts as inactive or inconclusive)
How it was run: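 Concentration-response testing used 15 concentrations in triplicate on human KISS1R-expressing HEK293 cells. Calcium-dependent fluorescence (Ex/Em 480/540) was followed kinetically for 3 min after compound transfer.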

[3] = G protein-coupled receptor (GPCR) small molecule agonists, calcium flux assay: HEK293 wild type cell line counter screen (AID 1920065)
How it was run: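 Fluorescence intensity signals activation. After overnight (18 h) culture and a 1 h calcium dye load at 37 C, compounds are added by pin tool and the plate read at 480/540 nm for 3 min in 1 s steps.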

[4] = p53 small molecule agonists, cell-based qHTS assay with human liver microsomes (AID 1963577);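 also: p53 response element beta-lactamase reporter cells with liver microsomes plus NADPH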
How it was run: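 Reporter activation was measured by LiveBLAzer fluorescence intensity in p53RE-bla cells, which had been exposed to compounds for 16 h at 37 C alongside 0.5 mg/mL human liver microsomes and 0.5 mg/mL NADPH (final concentrations).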

[5] = p53 small molecule agonists, cell-based qHTS assay with rat liver microsomes (AID 1963578)
How it was run: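 Compound in DMSO added to p53RE-bla cells 5 h post-plating; rat microsomes/NADPH 0.5 mg/mL final; 16 h, 37 C; LiveBLAzer 2 h RT.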

[6] = p53 small molecule agonists, cell-based qHTS assay with human liver microsomes: qHTS cell viability counter screen (AID 1963579); also: nearly all actives have a fitted effect of over 45% in size
How it was run: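 HLM-supplemented (0.5 mg/mL final) and NADPH-supplemented (0.5 mg/mL final) p53RE-bla cultures, 4,000 cells per well, were dosed with compounds in DMSO for 16 h at 37 C; luminescent ATP detection (CellTiter-Glo, 30 min, room temperature) quantified surviving cells.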

[7] = p53 small molecule agonists, cell-based qHTS assay with rat liver microsomes: qHTS cell viability counter screen (AID 1963580); also: nearly all actives have a fitted effect of over 45% in size
How it was run: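 Luminescent ATP readout (CellTiter-Glo, 30 min at room temperature) reports viability of p53RE-bla HCT-116 cells after 16 h at 37 C with test compounds under metabolic activation by rat liver microsomes and NADPH at 0.5 mg/mL final each.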

[8] = p53 small molecule agonists, cell-based qHTS assay: qHTS cell viability counter screen (AID 1963581); also: nearly all actives have a fitted effect of over 45% in size
How it was run: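 Luminescence from CellTiter-Glo, reflecting ATP content, serves as the cytotoxicity measure; it is taken after the 2 h reporter substrate step in HCT-116 p53RE-bla cells dosed for 16 h at 37 C.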

[9] = p53 small molecule agonists, cell-based qHTS assay (AID 1963582; active = well fitted activation curve with a large enough effect in the signal ratio in the repeat runs, not every such curve was filed as active; the % refers to the signal ratio)
How it was run: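 After plating, p53RE-bla cells sat 5 h in the incubator; compounds or DMSO vehicle were pinned in; a 16 h incubation at 37 C followed; FRET substrate was added and, 2 h later at RT, fluorescence was measured.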

[10] = biological target: 5-hydroxytryptamine receptor 2A (Homo sapiens) (UniProt P28223); assay: 5-hydroxytryptamine receptor 2A (HTR2A) small molecule antagonists, cell-based qHTS assay (AID 1963586); also: nearly all actives have a fitted effect of over 45% in size; also: potency is read from the fitted curve at half-maximal effect
How it was run: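 CHO cells stably expressing human HTR2A were plated for 18 h at 37 C, then loaded with calcium dye for 1 h. Compounds were preincubated 5 min at room temperature before DOI (4 nM solution) was added. Kinetic fluorescence was read for 3 min.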

[11] = biological target: 5-hydroxytryptamine receptor 2A (Homo sapiens) (UniProt P28223); assay: 5-hydroxytryptamine receptor 2A (HTR2A) small molecule agonists, cell-based qHTS assay (AID 1963587); also: nearly all actives have a fitted effect of over 30% in size; also: potency is read from the fitted curve at half-maximal effect
How it was run: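 HTR2A-CHO cells, plated 18 h at 37 C/5% CO2, dye-loaded 1 h at 37 C; compounds in DMSO added by pin tool (agonist mode). Intracellular calcium flux read as kinetic fluorescence on FDSS over 2 min at 1 s intervals.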

[12] = biological target: Muscarinic acetylcholine receptor M1 (Homo sapiens) (UniProt P11229); assay: Cholinergic receptor muscarinic 1 (CHRM1) small molecule antagonists, cell-based qHTS assay (AID 1963588); also: nearly all actives have a fitted effect of over 40% in size; also: potency is read from the fitted curve at half-maximal effect
How it was run: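 Compounds were tested at 15 concentrations in three independent runs. Dye-loaded CHRM1-CHO cells were exposed 5 min at room temperature before stimulation by acetylcholine added at 50nM. Intracellular calcium was read kinetically on FDSS for 3 min.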

[13] = biological target: Muscarinic acetylcholine receptor M1 (Homo sapiens) (UniProt P11229); assay: Cholinergic receptor muscarinic 1 (CHRM1) small molecule agonists, cell-based qHTS assay (AID 1963589); also: nearly all actives have a fitted effect of over 35% in size
How it was run: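 Fluorescent calcium dye reports M1 activation in stably transfected CHO cells. Compounds, 15 concentrations, added after 1 h dye loading at 37 C; kinetic reading at 1 sec intervals.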

[14] = cAMP Responsive Elements (CRE) small molecule agonists, cell-based qHTS assay (AID 1963590)
How it was run: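 Compound exposure lasted 3 h at 37 C/5% CO2 in CRE-bla HEK 293T cells grown in assay medium with 10% dialyzed FBS and 25 mM HEPES. Reporter signal came from LiveBLAzer B/G FRET substrate, 2 h, room temperature.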

[15] = cAMP Responsive Elements (CRE) small molecule antagonists, cell-based qHTS assay (AID 1963591; active = well fitted inhibition curve with a large enough effect in the signal ratio in the repeat runs, not every such curve was filed as active; the % refers to the signal ratio)
How it was run: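 Stimulation used NKH477 at a final 0.25 uM for 3 h in compound-treated CRE-bla HEK293T cells, seeded 18 h beforehand. Reporter activity was measured with LiveBLAzer B/G FRET substrate after 2 h at room temperature.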

[16] = biological target: Beta-2 adrenergic receptor (Homo sapiens) (UniProt P07550); assay: Adrenergic beta2 receptor (ADRB2) small molecule antagonists, cell-based qHTS assay (AID 1963592); also: nearly all actives have a fitted effect of over 50% in size; also: potency is read from the fitted curve at half-maximal effect
How it was run: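 Assay format: CHO-ADRB2 cells, 18-20hr seeding at 37C/5% CO2, then compound plus 1nM isoproterenol agonist mix for 0.5hr RT. Homogeneous time-resolved fluorescence cAMP detection after 1hr, expressed as 665/615 nm ratio.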

[17] = biological target: D(2) dopamine receptor (Homo sapiens) (UniProt P14416); assay: Dopamine D2 receptor (DRD2) small molecule agonists, cell-based qHTS assay (AID 1963594); also: nearly all actives have a fitted effect of over 35% in size
How it was run: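 HEK293 cells stably expressing DRD2 were cultured 24 h at 37 C, then given Ro20-1724 (0.1 mM final) and compounds for 10 min at room temperature. NKH477 (200nM) was then added for 30 min. cAMP was read by HTRF.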

[18] = biological target: D(2) dopamine receptor (Homo sapiens) (UniProt P14416); assay: Dopamine D2 receptor (DRD2) small molecule antagonists, cell-based qHTS assay (AID 1963595; active = well fitted inhibition curve with a large enough effect in the signal ratio in the repeat runs, with a control signal flat; the % refers to the signal ratio)
How it was run: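 Antagonist mode in DRD2-HEK293 cells: after compound addition with 0.1 mM Ro20-1724, cells received quinpirole (12 nM) and NKH477 (200 nM) for 30 min at room temperature; HTRF cAMP read after 1 h detection.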

[19] = biological target: Beta-2 adrenergic receptor (Homo sapiens) (UniProt P07550); assay: Adrenergic beta2 receptor (ADRB2) small molecule agonists, cell-based qHTS assay (AID 1963593);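 also: CHO cells stably overexpressing human ADRB2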
How it was run: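 CHO cells stably over-expressing ADRB2 were plated overnight at 37C, then dosed with compounds plus a stimulation mix containing 100uM IBMX and 25uM Ro-20-1724 for 0.5hr at room temperature. cAMP was measured by HTRF competition, 1hr.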

Measured: Potency

Sequence of D(2) dopamine receptor (Homo sapiens) (P14416 whole entry, looked up): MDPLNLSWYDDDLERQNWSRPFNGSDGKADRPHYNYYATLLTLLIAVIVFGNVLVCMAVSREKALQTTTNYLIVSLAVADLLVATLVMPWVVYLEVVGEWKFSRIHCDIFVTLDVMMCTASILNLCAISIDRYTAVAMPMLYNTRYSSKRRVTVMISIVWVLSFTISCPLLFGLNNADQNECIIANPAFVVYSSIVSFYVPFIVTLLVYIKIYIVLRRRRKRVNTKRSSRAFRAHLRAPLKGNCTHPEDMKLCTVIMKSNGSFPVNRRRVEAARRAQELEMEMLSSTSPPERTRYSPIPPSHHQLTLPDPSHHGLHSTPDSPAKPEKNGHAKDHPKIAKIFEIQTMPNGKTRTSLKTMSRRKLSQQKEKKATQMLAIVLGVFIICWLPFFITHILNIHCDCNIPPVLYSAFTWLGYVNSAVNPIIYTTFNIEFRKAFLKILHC
Sequence of 5-hydroxytryptamine receptor 2A (Homo sapiens) (P28223 whole entry, looked up): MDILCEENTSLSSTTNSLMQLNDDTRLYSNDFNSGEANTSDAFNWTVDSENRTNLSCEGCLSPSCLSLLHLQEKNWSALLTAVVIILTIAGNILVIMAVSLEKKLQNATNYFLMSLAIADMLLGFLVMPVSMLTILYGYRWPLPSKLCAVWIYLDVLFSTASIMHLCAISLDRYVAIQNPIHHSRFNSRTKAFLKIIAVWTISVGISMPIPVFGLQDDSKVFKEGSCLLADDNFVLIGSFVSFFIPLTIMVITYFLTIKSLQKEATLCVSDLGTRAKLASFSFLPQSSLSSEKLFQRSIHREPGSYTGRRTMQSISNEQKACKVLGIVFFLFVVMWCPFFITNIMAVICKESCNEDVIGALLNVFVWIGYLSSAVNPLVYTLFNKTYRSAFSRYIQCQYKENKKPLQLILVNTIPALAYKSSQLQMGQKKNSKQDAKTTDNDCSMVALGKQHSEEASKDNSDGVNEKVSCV
Sequence of Muscarinic acetylcholine receptor M1 (Homo sapiens) (P11229 whole entry, looked up): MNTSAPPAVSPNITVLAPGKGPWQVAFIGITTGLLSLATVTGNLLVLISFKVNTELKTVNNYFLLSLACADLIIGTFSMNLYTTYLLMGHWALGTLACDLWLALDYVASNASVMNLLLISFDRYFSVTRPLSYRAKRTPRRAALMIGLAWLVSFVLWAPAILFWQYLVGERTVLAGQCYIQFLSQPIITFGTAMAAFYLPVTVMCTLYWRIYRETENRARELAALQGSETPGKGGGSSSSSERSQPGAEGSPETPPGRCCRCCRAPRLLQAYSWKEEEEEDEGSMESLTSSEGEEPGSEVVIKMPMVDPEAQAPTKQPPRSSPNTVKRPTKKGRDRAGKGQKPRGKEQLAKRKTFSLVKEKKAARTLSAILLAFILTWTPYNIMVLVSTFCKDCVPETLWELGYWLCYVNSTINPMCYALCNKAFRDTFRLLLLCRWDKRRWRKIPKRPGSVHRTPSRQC
Sequence of Beta-2 adrenergic receptor (Homo sapiens) (P07550 whole entry, looked up): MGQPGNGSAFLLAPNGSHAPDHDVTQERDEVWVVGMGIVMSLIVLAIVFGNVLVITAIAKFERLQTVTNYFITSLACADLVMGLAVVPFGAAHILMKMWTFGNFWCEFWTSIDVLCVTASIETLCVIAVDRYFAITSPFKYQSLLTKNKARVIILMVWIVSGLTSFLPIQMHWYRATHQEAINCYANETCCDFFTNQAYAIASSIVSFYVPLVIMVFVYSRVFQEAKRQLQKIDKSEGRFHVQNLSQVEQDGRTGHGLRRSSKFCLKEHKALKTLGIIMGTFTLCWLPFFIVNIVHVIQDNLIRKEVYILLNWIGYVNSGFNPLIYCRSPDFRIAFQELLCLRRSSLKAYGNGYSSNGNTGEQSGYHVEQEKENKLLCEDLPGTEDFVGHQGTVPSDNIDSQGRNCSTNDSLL
Sequence of KiSS-1 receptor (Homo sapiens) (Q969F8 whole entry, looked up): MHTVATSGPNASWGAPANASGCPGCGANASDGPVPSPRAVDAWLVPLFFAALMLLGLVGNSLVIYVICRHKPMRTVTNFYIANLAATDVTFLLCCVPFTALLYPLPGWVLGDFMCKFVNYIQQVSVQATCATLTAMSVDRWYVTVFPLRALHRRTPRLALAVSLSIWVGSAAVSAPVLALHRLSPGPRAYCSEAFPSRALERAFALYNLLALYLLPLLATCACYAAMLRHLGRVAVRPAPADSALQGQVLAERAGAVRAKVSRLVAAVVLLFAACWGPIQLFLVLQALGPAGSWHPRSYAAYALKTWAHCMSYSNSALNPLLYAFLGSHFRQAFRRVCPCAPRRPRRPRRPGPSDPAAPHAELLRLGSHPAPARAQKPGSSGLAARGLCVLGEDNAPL

Clc1ccccc1-c1ccccc1Cl
active: [1] 55.3 µM | [10] 47.9 µM
not listed: [19]
inactive: all other assays above

CCCCNP(N)(N)=S
not listed: [19]
inactive: all other assays above

O=C(O)CBr
not listed: [17] | [19]
inactive: all other assays above

Cc1cc(=O)[nH]o1
not listed: [11] | [16]
inactive: all other assays above

C[C@]12CC[C@H]3[C@@H](CCC4=CC(=O)CC[C@@H]43)[C@@H]1CC[C@@H]2OC(=O)CCC1CCCCC1
not listed: [9] | [18] | [19]
inactive: all other assays above

C=CCOC(C)=O
not listed: [14] | [15] | [19]
inactive: all other assays above

FC(F)(F)c1cccc(C2=CCN(CCc3ccc4ccccc4c3)CC2)c1
not listed: [15] | [18] | [19]
inactive: all other assays above

COc1cc(CC(C)N)cc2c1OCO2 (stereo not drawn)
active: [11] 1.44 µM | [12] 15.6 µM | [16] 32 µM
not listed: [10] | [19]
inactive: all other assays above

CCN(CC)CCOC(=O)C(C)(c1ccccc1)c1ccccc1
active: [12] 0.013 µM
not listed: [10] | [19]
inactive: all other assays above

C[C@@H]1CC[C@H]2[C@@H](C)C(=O)O[C@@H]3O[C@@]4(C)CC[C@@H]1[C@]32OO4
not listed: [10] | [11] | [12] | [13]
inactive: all other assays above

O=[N+]([O-])c1ccccc1CCl
not listed: [12] | [15] | [19]
inactive: all other assays above

CC(=O)Nc1cc([As](=O)(O)O)ccc1O
not listed: [10] | [16] | [17] | [19]
inactive: all other assays above
